Assay [1] has as its target Vascular endothelial growth factor receptor 3 (Homo sapiens) (UniProt P35916). Particulars: at 10 µM.
The target in assay [2] is Macrophage colony-stimulating factor 1 receptor (Homo sapiens) (UniProt P07333). Particulars: at 1 µM.
Assay [3] has the same target. The note with it: at 10 µM.
In assay [4] the target is Tyrosine-protein kinase Fyn (Homo sapiens) (UniProt P06241). The note with it: at 10 µM.
Assay [5] concerns the target T1, Mitogen-activated protein kinase kinase kinase kinase 2 (Homo sapiens) (UniProt Q12851).
T1 sequence (whole entry): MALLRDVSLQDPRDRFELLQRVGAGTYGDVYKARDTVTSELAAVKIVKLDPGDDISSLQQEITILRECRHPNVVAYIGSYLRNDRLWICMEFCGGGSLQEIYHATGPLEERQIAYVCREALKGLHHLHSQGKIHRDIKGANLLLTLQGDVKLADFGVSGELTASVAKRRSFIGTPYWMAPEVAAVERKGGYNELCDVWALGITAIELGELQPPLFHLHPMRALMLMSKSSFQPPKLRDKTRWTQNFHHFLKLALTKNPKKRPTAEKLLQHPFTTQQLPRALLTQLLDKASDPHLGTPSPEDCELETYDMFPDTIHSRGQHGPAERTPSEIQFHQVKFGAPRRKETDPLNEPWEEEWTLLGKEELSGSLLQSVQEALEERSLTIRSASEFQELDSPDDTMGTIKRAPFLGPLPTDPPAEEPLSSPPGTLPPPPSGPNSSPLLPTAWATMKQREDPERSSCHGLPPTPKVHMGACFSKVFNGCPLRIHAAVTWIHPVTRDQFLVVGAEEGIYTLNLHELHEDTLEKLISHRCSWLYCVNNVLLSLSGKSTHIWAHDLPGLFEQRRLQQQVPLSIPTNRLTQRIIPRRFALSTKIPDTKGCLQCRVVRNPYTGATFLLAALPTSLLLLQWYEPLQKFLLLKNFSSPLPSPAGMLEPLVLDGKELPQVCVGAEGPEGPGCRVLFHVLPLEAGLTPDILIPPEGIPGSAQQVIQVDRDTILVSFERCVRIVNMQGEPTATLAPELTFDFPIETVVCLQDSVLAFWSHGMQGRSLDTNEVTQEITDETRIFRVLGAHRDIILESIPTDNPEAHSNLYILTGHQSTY
Particulars: at 1 µM.

For assay [6], the target named is T1, Mitogen-activated protein kinase kinase kinase kinase 2 (Homo sapiens). Particulars: at 10 µM.
Assay [7] has as its target G protein-coupled receptor kinase 6 (Homo sapiens) (UniProt P43250). Particulars: at 10 µM.
For assay [8], the target named is Glycogen synthase kinase-3 beta (Homo sapiens) (UniProt P49841). The note with it: at 1 µM.
The target is the same in assay [9]. The note with it: at 10 µM.
The target of assay [10] is Homeodomain-interacting protein kinase 2 (Homo sapiens) (UniProt Q9H2X6). Particulars: at 1 µM.
Assay [11] shares this target. Particulars: at 10 µM.
Assay [12] concerns the target Homeodomain-interacting protein kinase 3 (Homo sapiens) (UniProt Q9H422). Particulars: at 1 µM.
Assay [13] concerns the target Tyrosine-protein kinase Fyn (Homo sapiens) (UniProt P06241). The note with it: at 1 µM.
Assay [14] addresses G protein-coupled receptor kinase 5 (Homo sapiens) (UniProt P34947). The note with it: at 10 µM.
Assay [15] has as its target T2, Rhodopsin kinase GRK7 (Homo sapiens) (UniProt Q8WTQ7).
T2 sequence (whole entry): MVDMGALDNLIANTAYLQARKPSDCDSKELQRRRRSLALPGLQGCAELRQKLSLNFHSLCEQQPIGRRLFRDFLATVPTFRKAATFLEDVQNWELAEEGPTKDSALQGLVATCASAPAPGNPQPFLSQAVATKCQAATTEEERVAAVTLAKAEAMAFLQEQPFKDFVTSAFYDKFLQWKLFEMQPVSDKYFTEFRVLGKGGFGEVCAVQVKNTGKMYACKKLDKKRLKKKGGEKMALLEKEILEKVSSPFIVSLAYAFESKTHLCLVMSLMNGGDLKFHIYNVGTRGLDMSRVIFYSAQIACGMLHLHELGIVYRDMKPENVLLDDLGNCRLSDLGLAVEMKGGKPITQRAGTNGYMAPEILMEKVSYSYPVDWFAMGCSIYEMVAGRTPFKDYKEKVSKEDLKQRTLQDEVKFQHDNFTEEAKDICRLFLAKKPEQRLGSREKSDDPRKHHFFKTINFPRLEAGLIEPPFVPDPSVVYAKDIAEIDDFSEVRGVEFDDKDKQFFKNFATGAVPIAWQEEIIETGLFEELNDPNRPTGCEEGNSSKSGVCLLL
The note with it: at 1 µM.

Assay [16] addresses T2, Rhodopsin kinase GRK7 (Homo sapiens). The note with it: at 10 µM.
Assay [17] addresses Glycogen synthase kinase-3 alpha (Homo sapiens) (UniProt P49840). The note with it: at 1 µM.
Assay [18] concerns the target Homeodomain-interacting protein kinase 1 (Homo sapiens) (UniProt Q86Z02). The note with it: at 1 µM.
Assay [19] shares this target. The note with it: at 10 µM.
For assay [20], the target named is Glycogen synthase kinase-3 alpha (Homo sapiens) (UniProt P49840). The note with it: at 10 µM.

We go through seven molecules from ChEMBL document CHEMBL2218924, “A broad activity screen in support of a chemogenomic map for kinase signalling research and drug discovery” (Biochem J, 2013).

Chain of Macrophage colony-stimulating factor 1 receptor (Homo sapiens) (P07333 whole entry): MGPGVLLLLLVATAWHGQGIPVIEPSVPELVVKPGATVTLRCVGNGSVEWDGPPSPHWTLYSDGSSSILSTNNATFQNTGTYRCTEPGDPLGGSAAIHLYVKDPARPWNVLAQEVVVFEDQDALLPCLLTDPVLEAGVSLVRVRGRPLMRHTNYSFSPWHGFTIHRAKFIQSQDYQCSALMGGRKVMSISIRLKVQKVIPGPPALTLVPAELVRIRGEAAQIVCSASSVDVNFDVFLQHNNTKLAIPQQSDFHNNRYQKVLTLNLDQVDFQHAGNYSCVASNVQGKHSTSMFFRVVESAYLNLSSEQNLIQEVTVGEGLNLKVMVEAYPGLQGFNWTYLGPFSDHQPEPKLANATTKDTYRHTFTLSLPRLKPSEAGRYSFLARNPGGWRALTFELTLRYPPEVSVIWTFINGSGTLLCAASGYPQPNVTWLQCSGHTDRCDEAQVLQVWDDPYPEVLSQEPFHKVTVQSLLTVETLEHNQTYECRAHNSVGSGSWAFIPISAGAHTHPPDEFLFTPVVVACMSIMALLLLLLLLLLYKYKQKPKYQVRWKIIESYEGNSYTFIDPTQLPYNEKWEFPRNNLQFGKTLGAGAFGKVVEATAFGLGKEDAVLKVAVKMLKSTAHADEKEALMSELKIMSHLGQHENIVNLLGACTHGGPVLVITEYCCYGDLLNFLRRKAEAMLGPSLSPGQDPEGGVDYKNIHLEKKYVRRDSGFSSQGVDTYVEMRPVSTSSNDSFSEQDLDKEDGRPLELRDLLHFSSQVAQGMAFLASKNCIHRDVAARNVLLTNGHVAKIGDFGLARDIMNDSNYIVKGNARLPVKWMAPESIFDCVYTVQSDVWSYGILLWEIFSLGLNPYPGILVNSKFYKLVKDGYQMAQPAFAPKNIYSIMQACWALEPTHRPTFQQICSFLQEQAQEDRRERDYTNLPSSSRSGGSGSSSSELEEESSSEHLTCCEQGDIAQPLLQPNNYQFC
Chain of Glycogen synthase kinase-3 beta (Homo sapiens) (P49841 whole entry, looked up): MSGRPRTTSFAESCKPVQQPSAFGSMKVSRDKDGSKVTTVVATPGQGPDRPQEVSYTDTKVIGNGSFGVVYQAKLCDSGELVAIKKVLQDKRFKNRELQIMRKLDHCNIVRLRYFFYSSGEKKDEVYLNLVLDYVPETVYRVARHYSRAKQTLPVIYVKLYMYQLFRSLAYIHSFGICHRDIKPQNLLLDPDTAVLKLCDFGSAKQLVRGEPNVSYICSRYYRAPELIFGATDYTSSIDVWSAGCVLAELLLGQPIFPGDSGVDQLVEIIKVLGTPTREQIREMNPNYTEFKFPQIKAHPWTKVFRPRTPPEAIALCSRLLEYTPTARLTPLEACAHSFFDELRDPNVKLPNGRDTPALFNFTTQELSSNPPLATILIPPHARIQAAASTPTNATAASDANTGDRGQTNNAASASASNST
Chain of G protein-coupled receptor kinase 6 (Homo sapiens) (P43250 whole entry, looked up): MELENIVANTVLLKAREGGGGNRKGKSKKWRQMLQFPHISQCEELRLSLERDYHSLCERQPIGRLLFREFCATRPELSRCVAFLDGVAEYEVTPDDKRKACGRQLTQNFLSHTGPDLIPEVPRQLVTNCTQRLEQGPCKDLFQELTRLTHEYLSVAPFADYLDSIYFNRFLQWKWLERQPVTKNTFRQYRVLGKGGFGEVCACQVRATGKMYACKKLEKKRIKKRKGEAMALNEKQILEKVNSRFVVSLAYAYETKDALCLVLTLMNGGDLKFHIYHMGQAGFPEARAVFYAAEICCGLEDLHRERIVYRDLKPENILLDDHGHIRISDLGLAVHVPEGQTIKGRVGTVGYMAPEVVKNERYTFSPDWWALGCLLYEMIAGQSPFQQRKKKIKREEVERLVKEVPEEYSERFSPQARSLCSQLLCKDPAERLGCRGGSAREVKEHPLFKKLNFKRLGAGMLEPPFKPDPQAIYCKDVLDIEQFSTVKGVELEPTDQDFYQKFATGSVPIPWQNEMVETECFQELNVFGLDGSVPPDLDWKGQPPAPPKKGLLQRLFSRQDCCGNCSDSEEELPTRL
Chain of Tyrosine-protein kinase Fyn (Homo sapiens) (P06241 2-537 limits assumed): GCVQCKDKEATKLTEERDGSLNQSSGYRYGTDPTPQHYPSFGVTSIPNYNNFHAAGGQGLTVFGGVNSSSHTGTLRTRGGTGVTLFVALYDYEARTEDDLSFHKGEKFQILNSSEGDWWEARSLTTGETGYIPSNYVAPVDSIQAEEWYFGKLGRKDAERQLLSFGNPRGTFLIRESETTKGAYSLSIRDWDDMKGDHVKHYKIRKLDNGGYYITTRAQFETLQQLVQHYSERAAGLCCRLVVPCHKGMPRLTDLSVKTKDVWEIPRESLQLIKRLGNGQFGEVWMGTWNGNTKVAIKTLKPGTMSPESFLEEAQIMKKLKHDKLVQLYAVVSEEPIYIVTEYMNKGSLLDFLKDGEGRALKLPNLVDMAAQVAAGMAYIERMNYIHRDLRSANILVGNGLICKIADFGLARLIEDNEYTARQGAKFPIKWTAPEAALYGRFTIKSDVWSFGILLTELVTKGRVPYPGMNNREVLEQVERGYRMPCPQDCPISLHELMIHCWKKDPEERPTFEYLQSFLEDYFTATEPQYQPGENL
Chain of Vascular endothelial growth factor receptor 3 (Homo sapiens) (P35916 whole entry): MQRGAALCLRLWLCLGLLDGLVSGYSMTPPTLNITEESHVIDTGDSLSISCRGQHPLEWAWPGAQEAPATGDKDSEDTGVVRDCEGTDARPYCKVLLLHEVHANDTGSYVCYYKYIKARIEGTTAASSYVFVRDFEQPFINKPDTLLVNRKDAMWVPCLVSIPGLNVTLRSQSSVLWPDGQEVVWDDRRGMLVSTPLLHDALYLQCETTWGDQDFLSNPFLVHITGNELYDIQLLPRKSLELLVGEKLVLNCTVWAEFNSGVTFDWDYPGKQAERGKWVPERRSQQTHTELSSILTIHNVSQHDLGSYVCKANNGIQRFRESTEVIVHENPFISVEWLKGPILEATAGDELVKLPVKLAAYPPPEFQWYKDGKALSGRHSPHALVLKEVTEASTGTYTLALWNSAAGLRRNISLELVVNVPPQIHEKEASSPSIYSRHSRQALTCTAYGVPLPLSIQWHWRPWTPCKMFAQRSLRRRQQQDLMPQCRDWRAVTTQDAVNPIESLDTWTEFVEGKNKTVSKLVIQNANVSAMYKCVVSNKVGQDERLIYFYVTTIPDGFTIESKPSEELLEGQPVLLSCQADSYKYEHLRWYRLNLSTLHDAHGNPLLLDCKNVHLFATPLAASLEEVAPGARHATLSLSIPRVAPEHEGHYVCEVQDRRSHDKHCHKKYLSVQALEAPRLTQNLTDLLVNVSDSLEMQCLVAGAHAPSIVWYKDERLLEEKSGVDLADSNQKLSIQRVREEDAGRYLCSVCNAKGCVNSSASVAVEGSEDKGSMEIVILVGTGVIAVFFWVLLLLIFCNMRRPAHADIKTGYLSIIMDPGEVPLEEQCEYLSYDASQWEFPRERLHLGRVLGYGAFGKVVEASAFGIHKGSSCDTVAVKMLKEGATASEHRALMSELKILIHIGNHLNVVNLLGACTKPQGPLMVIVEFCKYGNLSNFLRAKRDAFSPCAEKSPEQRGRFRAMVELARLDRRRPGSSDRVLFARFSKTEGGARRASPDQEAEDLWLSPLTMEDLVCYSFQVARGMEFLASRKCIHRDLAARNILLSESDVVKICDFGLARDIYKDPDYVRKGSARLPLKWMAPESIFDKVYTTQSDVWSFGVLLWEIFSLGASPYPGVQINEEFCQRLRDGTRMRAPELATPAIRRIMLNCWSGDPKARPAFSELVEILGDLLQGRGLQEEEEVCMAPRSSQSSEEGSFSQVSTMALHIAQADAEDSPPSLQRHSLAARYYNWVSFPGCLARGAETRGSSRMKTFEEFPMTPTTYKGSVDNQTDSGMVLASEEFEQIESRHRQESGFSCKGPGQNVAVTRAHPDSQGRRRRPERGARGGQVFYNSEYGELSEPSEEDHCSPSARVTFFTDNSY
Chain of Glycogen synthase kinase-3 alpha (Homo sapiens) (P49840 2-483 limits assumed): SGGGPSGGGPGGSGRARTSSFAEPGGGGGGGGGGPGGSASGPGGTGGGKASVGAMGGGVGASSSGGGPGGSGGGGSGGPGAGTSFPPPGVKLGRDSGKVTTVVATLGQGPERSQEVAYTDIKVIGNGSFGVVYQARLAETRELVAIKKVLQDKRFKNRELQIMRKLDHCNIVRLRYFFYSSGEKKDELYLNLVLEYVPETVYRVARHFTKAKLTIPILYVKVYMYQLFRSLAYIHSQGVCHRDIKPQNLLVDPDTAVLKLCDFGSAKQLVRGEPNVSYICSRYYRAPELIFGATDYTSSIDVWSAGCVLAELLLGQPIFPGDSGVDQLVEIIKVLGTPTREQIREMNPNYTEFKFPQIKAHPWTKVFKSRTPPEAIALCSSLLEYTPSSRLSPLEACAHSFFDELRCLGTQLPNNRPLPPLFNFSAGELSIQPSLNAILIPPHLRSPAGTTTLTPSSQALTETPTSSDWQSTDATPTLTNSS
Chain of G protein-coupled receptor kinase 5 (Homo sapiens) (P34947 whole entry, looked up): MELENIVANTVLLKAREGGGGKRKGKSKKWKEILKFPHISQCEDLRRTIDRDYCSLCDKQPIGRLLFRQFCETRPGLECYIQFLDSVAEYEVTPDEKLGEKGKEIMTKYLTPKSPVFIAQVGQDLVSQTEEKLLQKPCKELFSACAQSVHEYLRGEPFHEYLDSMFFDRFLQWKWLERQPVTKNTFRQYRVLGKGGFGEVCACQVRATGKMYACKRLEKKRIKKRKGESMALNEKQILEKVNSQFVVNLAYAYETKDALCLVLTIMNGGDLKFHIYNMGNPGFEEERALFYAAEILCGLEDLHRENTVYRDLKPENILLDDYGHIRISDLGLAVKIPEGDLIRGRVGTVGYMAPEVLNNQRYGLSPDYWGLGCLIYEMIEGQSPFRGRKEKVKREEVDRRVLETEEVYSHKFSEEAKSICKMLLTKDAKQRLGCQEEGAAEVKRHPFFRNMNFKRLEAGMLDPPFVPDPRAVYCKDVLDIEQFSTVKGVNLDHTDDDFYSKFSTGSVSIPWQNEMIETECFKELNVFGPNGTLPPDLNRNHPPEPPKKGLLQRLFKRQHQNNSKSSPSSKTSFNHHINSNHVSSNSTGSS

Take `COc1cc2ncc(-c3ccccc3)nc2cc1OC`: the residual activity in assay [1] worked out at 17%; in assay [2], 30%; in [3], 7%; in assay [4], 84%; in assay [5], 96%; in assay [6], 90%. Also, the residual activity in assay [7] amounted to 91%; in assay [8] it was 93%; in [9] it was 138%; in assay [10] it was 96%; in assay [11], 97%; in assay [12] it was 100%.

For `CC[n+]1c(/C=C/N(C)c2ccccc2)n(-c2ccccc2)c2ccc(-c3nc4ccccc4s3)cc21`, the residual activity was 52% in [1]; 93% in assay [2]; 71% in assay [3]; 101% in [13]; 60% in assay [4]; 103% in assay [5]. In addition, the residual activity in assay [6] amounted to 73%; in assay [14], 91%; in assay [7] it was 93%; in [15], 112%; in assay [16] it was 97%; in assay [17] it was 122%. Besides, the residual activity in assay [8] is 109%; in assay [9], 116%; in assay [18] it was 102%; in [19], 93%; in assay [10] it was 95%; in assay [11], 77%. Also, the residual activity in [12] came out at 99%.

As for `O=[N+]([O-])c1ccc(-c2nc(-c3ccc(F)cc3)c(-c3ccncc3)[nH]2)cc1`, the residual activity in assay [1] was 71%; in assay [2] it was 81%; in assay [3] it was 54%; in [13], 82%; in assay [4], 70%; in assay [5], 99%. The residual activity turned out to be 91% in [6]; 105% in assay [14]; 94% in assay [7]; 108% in assay [15]; 92% in assay [16]; 99% in assay [17]. Besides, the residual activity in [20] was 84%; in assay [8] it was 73%; in [9], 83%; in assay [18], 111%; in assay [10] it was 107%; in assay [11] it was 100%. Besides, in assay [12], the residual activity came to 110%.

As to `CCN(CC)C(=O)c1ccc(Nc2nc(OCC3CCCCC3)c3nc[nH]c3n2)cc1`, the residual activity was 0% in assay [1]; 1% in assay [2]; 2% in assay [3]; 35% in [13]; 5% in [4]; 33% in [5]. The residual activity was 3% in [6]; 97% in assay [15]; 78% in assay [16]; 72% in assay [17]; 15% in [20]; 75% in [8]. Moreover, the residual activity amounted to 26% in assay [9], 28% in assay [11] and 99% in [12].

As for `Cc1ccc(NC2=CC(=O)c3sc(C)nc3C2=O)cc1`, the residual activity in assay [1] turned out to be 84%; in assay [2], 96%; in assay [3] it was 79%; in assay [13], 82%; in [4], 93%; in assay [5] it was 86%. In addition, the residual activity in assay [14] came out at 99%; in assay [7] it was 85%; in [15], 84%; in assay [16], 89%; in assay [17], 119%; in [20], 106%. Besides, the residual activity amounted to 117% in [8]; 118% in [9]; 100% in assay [18]; 90% in assay [19]; 97% in [10]; 98% in assay [11]. Further, the residual activity in [12] turned out to be 92%.

Regarding `COc1cccc(-c2cc(=O)c3ccccc3o2)c1N`, the residual activity was determined as 80% in assay [1]; 114% in assay [2]; 88% in assay [3]; 93% in assay [13]; 39% in [4]; 91% in [5]. Besides, the residual activity turned out to be 82% in assay [6]; 102% in assay [14]; 96% in assay [7]; 96% in assay [15]; 97% in assay [16]; 77% in [20]. The residual activity in [8] was found to be 106%; in assay [9], 103%; in assay [18] it was 112%; in assay [19], 92%; in assay [10] it was 109%; in [11], 95%. The residual activity in [12] came out at 99%.

Take `Oc1c2ccccc2c2c3c(cccc13)N=N2`: the residual activity came to 0% in assay [1]; 36% in [2]; 9% in assay [3]; 60% in assay [13]; 47% in [4]; 16% in assay [5]. The residual activity in assay [6] was 2%; in assay [14], 63%; in assay [7] it was 81%; in assay [15], 71%; in [16], 27%; in assay [17], 54%. In addition, the residual activity was 40% in assay [20]; 74% in assay [8]; 58% in assay [9]; 93% in [18]; 62% in [19]; 55% in [10]. The residual activity in assay [11] came to 15%; in [12], 73%.
